The values that follow come from PubChem BioAssay (Tox21).

Unmarked numbers belong to inactive results. Records with an inconclusive call do not appear. Calls of active or inactive are those of the source. Unless noted, the call rests on the fitted dose curve; in most records, active means well fitted curve in the direction sought with a large enough effect in the repeat runs; inconclusive means weak or mixed curves; inactive means no such curve, though single readings can be large; an effect the other way counts as inactive or inconclusive.

Test [1] addresses Progesterone receptor (Homo sapiens) (UniProt P06401). Kind of test: qHTS assay to identify small molecule agonists of the progesterone receptor (PR) signaling pathway (AID 1346784; calls by dose curve; further: nearly all actives have a fitted effect of over 30% in size). The essentials:
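Agonist qHTS: compounds pinned onto 3,000 PR-UAS-bla HEK 293T cells per well in charcoal-stripped serum medium, 16hr at 37C, then beta-lactamase activity measured by LiveBLAzer FRET fluorescence after 2 hours at room temperature.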
For orientation: qHTS replaces the single test concentration by a dilution series.

The target is the same in test [2]. Put plainly: qHTS assay to identify small molecule antagonists of the progesterone receptor (PR) signaling pathway (AID 1346795; active means well fitted inhibition curve with a large enough effect in the signal ratio in the repeat runs, not every such curve was filed as active; the % refers to the signal ratio). Summed up: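 Antagonist mode with agonist R5020 at 1 nM final and 16 hr incubation at 37C. Reporter was beta-lactamase driven by UAS in HEK293T (PR-UAS-bla), 2% charcoal-stripped serum; signal from LiveBLAzer FRET substrate, 2 hr at room temperature.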

A short description of test [3]: qHTS assay to identify small molecule antagonists of the progesterone receptor (PR) signaling pathway - cell viability counter screen (AID 1346798). Further: series mostly up to about 92 µM; nearly all actives have a fitted effect of over 50% in size. Summed up: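 Cytotoxicity read as CellTiter-Glo luminescence (30 min, room temperature) in the same wells as the beta-lactamase readout. HEK293T PR-UAS-bla cells in charcoal-stripped 2% FBS received compound and R5020, then 16 h at 37C, 5% CO2.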

Test [4] is described as follows: qHTS assay to identify small molecule agonists of the progesterone receptor (PR) signaling pathway - cell viability counter screen (AID 1346799; calls by dose curve; further: nearly all actives have a fitted effect of over 45% in size). The essentials: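 Cytotoxicity measured by CellTiter-Glo luminescence (30 min, RT) in the same wells as the PR beta-lactamase agonist read. Those HEK293T cells had 16 h compound treatment at 37 C in 2% charcoal-stripped FBS medium.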

Test [5] is described as follows: qHTS assay to identify small molecule antagonists of the TGF-beta/Smad signaling pathway - cell viability counter screen (AID 1346824). Further: nearly all actives have a fitted effect of over 50% in size. The essentials:
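SBE-bla HEK 293T cells were plated overnight at 37 C, then given compounds in DMSO plus TGF-beta1 (added as 0.25 ng/mL solution) for 5 hr. After the bla read, CellTiter-Glo was added to the same wells and luminescence read after 30 min at room temperature.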

Test [6] is described as follows: qHTS assay to identify small molecule agonists of the TGF-beta/Smad signaling pathway - cell viability counter screen (AID 1346829). Further: top concentration of the series differs between compounds; nearly all actives have a fitted effect of over 45% in size. The essentials: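 After overnight seating at 37 C and 5% CO2, reporter cells got compounds for 5 hr and FRET substrate for 2 hr; cell viability then came from CellTiter-Glo luminescence.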
Test [7] is described as follows: qHTS assay to identify small molecule agonists of the TGF-beta/Smad signaling pathway (AID 1346859; active means well fitted activation curve with a large enough effect in the signal ratio in the repeat runs, not every such curve was filed as active; the % refers to the signal ratio; further: series mostly up to about 77 µM). The essentials: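 Fluorescence (ex 405 nm; em 460 and 530 nm) was read 2 h after LiveBLAzer FRET substrate at RT. The preceding compound treatment of overnight-plated SBE-bla HEK293T cells lasted 5 h at 37 C.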
A short description of test [8]: Human pregnane X receptor (PXR) small molecule agonists, qHTS cell viability counter screen (AID 1346977). Further: nearly all actives have a fitted effect of over 50% in size. The essentials: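 Same-well viability read: CellTiter-Fluor added after 23 hr compound exposure, fluorescence measured 1 hr later. Cells were PXR-Luc HepG2 seeded at 2,000/well in 5% charcoal-stripped FBS medium, rested 5 hr before dosing at 37 C.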
The nature of test [9]: Caspase-3/7 induction in HepG2 cells by small molecules, qHTS assay (AID 1346978). Further: nearly all actives have a fitted effect of over 15% in size. Summed up: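 Wild-type HepG2 cells (2,000/well) were settled 5 h at 37 C, 5% CO2, then exposed to compounds in DMSO for 17 h. Caspase-3/7 activity was read by luminescence 30 min after adding Caspase-Glo 3/7 reagent at room temperature.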
A short description of test [10]: Caspase-3/7 induction in CHO-K1 cells by small molecules, qHTS cell viability counter screen (AID 1346979). Further: nearly all actives have a fitted effect of over 35% in size. Summed up: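 Cytotoxicity counter screen: CellTiter-Fluor added to compound-treated wild-type CHO-K1 cells at 16 h (37C, 5% CO2), fluorescence measured 1 h later; same wells as caspase-3/7 measurement.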
A short description of test [11]: Caspase-3/7 induction in HepG2 cells by small molecules, qHTS cell viability counter screen (AID 1346981). Further: series mostly up to about 92 µM; nearly all actives have a fitted effect of over 30% in size. Summed up:
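Counter screen for cytotoxicity: HepG2 exposed 16 hr to compounds, then CellTiter-Fluor viability signal (fluorescence, 1 hr reagent incubation).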

Test [12] in a line: Caspase-3/7 induction in CHO-K1 cells by small molecules, qHTS assay (AID 1346980). Further: nearly all actives have a fitted effect of over 15% in size. Summed up: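 Wild-type cells were seeded at 1,500 per well and settled 5 hr at 37 C, 5% CO2, then exposed to DMSO-dissolved compounds for 17 hr. Caspase-Glo 3/7 reagent was added, and luminescence was read after 30min at room temperature.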
Test [13] deals with Nuclear receptor subfamily 1 group I member 2 (Rattus norvegicus) (UniProt Q9R1A7). Kind of test: Rat pregnane X receptor (rPXR) activation by small molecules, qHTS assay (AID 1346983). Further: nearly all actives have a fitted effect of over 20% in size. The conditions noted are these: rPXR luciferase reporter cells, One-Glo luminescence, 24 h; max activation: hits give high values. Summed up:
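Cell-based rPXR luciferase reporter assay, 2,000 cells per well, rested 5hr at 37 C before compound addition in DMSO, then 24 hr at 37 C. One-Glo reagent was added and luminescence read after 30 min at room temperature.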

Test [14] addresses Thyrotropin-releasing hormone receptor (Homo sapiens) (UniProt P34981). Kind of test: qHTS assay to identify small molecule antagonists of the thyrotropin-releasing hormone receptor (TRHR) signaling pathway (AID 1346877; active means well fitted inhibition curve with a large enough effect in the repeat runs, not every such curve was filed as active; further: series mostly up to about 51 µM). Summed up:
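In this cell-based calcium flux format, HEK293 cells expressing TRHR received test compound for 5 min before the agonist TRH (1 nM final). Dye loading lasted 2 h at 37 °C.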

Test [15] has the same target. Put plainly: qHTS assay to identify small molecule agonists of the thyrotropin-releasing hormone receptor (TRHR) signaling pathway (AID 1346891; calls by dose curve; further: series mostly up to about 58 µM). Summed up:
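Agonist-mode intracellular calcium readout: kinetic fluorescence over 3 min at 1 s intervals after compound addition to TRHR-HEK293 cells (18 h seeded, 2 h dye-loaded at 37 C). Fifteen concentrations, triplicates.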

The target in test [16] is Nuclear receptor subfamily 1 group I member 2 (Homo sapiens) (UniProt O75469). Put plainly: Human pregnane X receptor (PXR) small molecule agonists, qHTS assay (AID 1346982). Further: nearly all actives have a fitted effect of over 35% in size. Summed up:
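Luminescence (ONE-Glo, 30 min RT) after 24 hr compound exposure of PXR-Luc HepG2 cells; cells rested 5 hr post-plating in 5% charcoal-stripped FBS medium.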

Test [17] has as its target Cytochrome P450 2D6 (Homo sapiens) (UniProt P10635). Put plainly: Cytochrome P450 Family 2 Subfamily D Member 6 (CYP2D6) small molecule antagonists: luciferase reporter qHTS assay (AID 1671196). Further: series mostly up to about 120 µM; nearly all actives have a fitted effect of over 50% in size. Summed up:
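Inhibition of CYP2D6 was gauged by loss of luminescence, since light produced tracks the luciferin generated from a proluciferin substrate. A 10 min room-temperature preincubation preceded 1 h NADPH-supported turnover.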

In test [18] the target is Cytochrome P450 2C19 (Homo sapiens) (UniProt P33261). Put plainly: Cytochrome P450 Family 2 Subfamily C Member 19 (CYP2C19) small molecule antagonists: luciferase reporter qHTS assay (AID 1671197). Further: nearly all actives have a fitted effect of over 65% in size. Further: potency means the concentration at half of the fitted maximal effect. The essentials:
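Inhibition of CYP2C19 was scored from loss of luminescence in a P450-Glo proluciferin substrate assay, NADPH-started and run 1 h at 37C, with ketoconazole as positive control.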
On the technique in general: A reporter such as luciferase makes a cellular process visible.

The target of test [19] is Nuclear receptor subfamily 1 group I member 2 (Homo sapiens) (UniProt O75469). Put plainly: CYP3A4 induction through human pregnane X receptor (PXR) by small molecules, qHTS assay (AID 1346984). Further: nearly all actives have a fitted effect of over 40% in size. Summed up:
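DPX-2 reporter cells; 24h cpd, 37C; Luciferin-IPA 3uM final x3h; One-Glo 30 min RT; lumi read.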

Test [20] has the same target. Kind of test: Human pregnane X receptor (PXR) activation by small molecules, qHTS assay (AID 1346985). Further: nearly all actives have a fitted effect of over 40% in size. Summed up: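 DPX-2 cells (HepG2 co-transfected with a PXR response element and a CYP3A4-promoter luciferase construct) were seeded at 2,000 per well, rested 5 hr at 37C, then exposed to DMSO-dissolved compounds for 24 hr. Activation was read as luciferase luminescence.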
On the % scale 0 is the no-effect control and ±100 the full control effect.

Sequence of Progesterone receptor (Homo sapiens) (P06401 whole entry, looked up): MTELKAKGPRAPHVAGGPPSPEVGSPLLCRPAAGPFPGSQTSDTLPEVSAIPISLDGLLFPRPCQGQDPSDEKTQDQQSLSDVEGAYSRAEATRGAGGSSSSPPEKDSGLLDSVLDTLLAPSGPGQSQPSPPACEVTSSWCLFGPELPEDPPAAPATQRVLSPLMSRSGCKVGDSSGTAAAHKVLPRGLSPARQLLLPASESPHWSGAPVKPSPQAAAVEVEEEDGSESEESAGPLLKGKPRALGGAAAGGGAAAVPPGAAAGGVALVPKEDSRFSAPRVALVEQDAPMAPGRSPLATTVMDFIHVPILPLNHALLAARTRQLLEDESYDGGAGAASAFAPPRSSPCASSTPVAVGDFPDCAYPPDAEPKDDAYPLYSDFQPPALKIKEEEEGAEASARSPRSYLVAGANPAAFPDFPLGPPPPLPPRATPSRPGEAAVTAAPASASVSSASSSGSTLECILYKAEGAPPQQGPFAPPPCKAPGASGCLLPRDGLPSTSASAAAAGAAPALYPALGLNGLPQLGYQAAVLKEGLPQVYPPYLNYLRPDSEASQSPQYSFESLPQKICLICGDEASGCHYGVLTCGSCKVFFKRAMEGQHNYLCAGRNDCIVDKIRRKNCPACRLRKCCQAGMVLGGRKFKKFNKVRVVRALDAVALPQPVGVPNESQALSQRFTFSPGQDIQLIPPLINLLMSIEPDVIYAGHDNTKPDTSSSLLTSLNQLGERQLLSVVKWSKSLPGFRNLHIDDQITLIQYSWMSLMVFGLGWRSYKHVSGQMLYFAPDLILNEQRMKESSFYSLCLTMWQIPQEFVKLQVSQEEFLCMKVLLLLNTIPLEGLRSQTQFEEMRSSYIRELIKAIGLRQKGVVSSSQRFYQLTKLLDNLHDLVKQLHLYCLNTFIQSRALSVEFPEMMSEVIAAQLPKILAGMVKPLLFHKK
Sequence of Thyrotropin-releasing hormone receptor (Homo sapiens) (P34981 whole entry, looked up): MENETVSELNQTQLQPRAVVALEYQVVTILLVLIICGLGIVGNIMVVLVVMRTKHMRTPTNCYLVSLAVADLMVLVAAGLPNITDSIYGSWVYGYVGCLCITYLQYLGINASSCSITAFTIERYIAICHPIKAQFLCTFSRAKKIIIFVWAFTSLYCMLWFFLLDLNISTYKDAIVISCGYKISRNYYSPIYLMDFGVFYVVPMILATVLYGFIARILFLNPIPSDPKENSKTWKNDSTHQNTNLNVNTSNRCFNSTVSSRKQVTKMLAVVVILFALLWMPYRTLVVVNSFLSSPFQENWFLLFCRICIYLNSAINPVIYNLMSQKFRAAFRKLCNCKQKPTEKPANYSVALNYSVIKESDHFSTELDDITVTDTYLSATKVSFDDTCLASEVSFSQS
Sequence of Cytochrome P450 2C19 (Homo sapiens) (P33261 whole entry, looked up): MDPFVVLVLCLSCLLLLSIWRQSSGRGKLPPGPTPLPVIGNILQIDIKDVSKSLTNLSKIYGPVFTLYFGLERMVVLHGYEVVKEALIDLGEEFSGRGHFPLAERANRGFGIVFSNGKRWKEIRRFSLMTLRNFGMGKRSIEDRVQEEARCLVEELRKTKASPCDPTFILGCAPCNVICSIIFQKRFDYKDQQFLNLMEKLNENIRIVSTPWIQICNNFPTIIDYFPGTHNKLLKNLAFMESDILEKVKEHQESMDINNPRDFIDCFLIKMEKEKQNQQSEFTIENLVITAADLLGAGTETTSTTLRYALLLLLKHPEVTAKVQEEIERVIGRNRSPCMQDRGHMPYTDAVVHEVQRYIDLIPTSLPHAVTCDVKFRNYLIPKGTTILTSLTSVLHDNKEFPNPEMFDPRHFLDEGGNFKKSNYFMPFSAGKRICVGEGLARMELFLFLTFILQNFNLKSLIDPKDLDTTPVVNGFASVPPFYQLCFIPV
Sequence of Cytochrome P450 2D6 (Homo sapiens) (P10635 whole entry, looked up): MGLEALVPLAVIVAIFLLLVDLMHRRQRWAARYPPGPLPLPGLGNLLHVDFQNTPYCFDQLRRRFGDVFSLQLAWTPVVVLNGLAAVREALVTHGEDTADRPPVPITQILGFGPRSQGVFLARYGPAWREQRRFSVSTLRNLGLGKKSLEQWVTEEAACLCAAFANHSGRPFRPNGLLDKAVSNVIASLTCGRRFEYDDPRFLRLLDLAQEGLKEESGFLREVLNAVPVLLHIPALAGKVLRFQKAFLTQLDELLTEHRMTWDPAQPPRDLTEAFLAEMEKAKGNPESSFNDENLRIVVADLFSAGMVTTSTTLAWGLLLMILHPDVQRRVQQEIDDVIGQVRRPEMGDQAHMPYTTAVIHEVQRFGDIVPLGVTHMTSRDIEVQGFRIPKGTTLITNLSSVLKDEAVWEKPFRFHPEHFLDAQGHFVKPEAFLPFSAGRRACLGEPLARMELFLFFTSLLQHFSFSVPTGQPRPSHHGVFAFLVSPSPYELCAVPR
Sequence of Nuclear receptor subfamily 1 group I member 2 (Rattus norvegicus) (Q9R1A7 whole entry, looked up): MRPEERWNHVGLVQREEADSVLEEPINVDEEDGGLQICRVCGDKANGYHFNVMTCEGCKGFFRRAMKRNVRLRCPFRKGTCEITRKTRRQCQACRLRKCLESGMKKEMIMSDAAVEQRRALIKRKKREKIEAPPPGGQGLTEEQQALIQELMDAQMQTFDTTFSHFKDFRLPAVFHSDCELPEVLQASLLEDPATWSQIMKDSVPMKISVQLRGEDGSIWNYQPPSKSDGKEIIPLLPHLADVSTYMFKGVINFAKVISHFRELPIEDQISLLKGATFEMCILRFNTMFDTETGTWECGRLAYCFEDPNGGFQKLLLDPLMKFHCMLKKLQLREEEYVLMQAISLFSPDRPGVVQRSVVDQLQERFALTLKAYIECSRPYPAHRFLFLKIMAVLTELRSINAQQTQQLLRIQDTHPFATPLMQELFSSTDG
Sequence of Nuclear receptor subfamily 1 group I member 2 (Homo sapiens) (O75469 whole entry, looked up): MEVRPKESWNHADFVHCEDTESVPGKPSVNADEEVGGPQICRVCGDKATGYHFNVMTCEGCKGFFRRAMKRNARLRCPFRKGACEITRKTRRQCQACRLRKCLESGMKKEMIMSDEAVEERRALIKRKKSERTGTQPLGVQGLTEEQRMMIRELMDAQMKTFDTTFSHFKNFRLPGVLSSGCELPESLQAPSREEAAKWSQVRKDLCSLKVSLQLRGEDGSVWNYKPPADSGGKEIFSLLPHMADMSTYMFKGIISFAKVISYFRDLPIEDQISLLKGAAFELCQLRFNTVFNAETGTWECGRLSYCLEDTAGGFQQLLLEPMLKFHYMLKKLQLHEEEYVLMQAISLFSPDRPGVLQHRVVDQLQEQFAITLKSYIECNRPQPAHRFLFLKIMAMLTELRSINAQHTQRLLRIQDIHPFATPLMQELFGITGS

Consider `C1CCC2=NCCCN2CC1`, for which the Potency result in [1], in [2], in [3], in test [4], in test [8] and in test [10] was “inactive” throughout. Also, the Potency entry in test [11] is “inactive”. Further, the call in test [5], in test [6], in test [7] and in [9] was inactive.
On to `O=C(O)c1cn(C2CC2)c2cc(N3CCNCC3)c(F)cc2c1=O`, for which the Potency entry in test [1], in [2], in test [3], in test [4], in [8] and in [10] was “inactive” throughout. The Potency result in [11] is “inactive”. The molecule was classed as inactive in [5], in [6], in test [7] and in test [12]. Moreover, the max activation in test [13] was -1.42%.
Take `CN1CCC(=C2c3ccccc3CCc3cccnc32)CC1`: the Potency result in test [1], in test [2], in test [3], in [15], in test [10] and in test [11] was “inactive” each time. The Potency result in test [16] is “inactive”. Moreover, the molecule was called inactive in test [5], in [6], in test [14], in test [9] and in [12].
In the case of `C[C@H]1[C@H](NC(=O)/C(=N/OC(C)(C)C(=O)O)c2csc(N)n2)C(=O)N1S(=O)(=O)O` (stereo in doubt), the Potency result in test [1], in test [2], in [3], in [4], in [8] and in test [10] was “inactive” in each case. For the same molecule, the Potency entry in test [11], in test [17] and in test [18] was “inactive” throughout. Besides, the outcome in test [6], in test [7] and in test [12] was inactive. In addition, the max activation in test [13] is -2.74%.
For `CC[C@H]1OC(=O)[C@H](C)[C@@H](O[C@H]2C[C@@](C)(OC)[C@@H](O)[C@H](C)O2)[C@H](C)[C@@H](O[C@@H]2O[C@H](C)C[C@H](N(C)C)[C@H]2O)[C@](C)(OC)C[C@@H](C)C(=O)[C@H](C)[C@@H](O)[C@]1(C)O`, the Potency result in test [1], in [2], in [3], in [8], in test [10] and in [11] was “inactive” each time. Also, the Potency result in [16], in [19], in test [20] and in test [17] was “inactive” each time. The result in test [5], in test [6], in [7], in [14], in test [9] and in test [12] was inactive. In addition, the max activation in [13] was -0.482%. In addition, the Potency in [18] is 63.8 µM (active).
Regarding `CCOc1ccccc1OCC`, the Potency result in [1], in [2], in [3], in test [4], in [8] and in test [10] was “inactive” each time. In addition, the Potency entry in test [11] and in [16] was “inactive” each time. Besides, the molecule was called inactive in [5], in test [6], in test [7] and in test [9].
For the molecule `Cc1coc2ccccc2c1=O`, the Potency result in test [1], in [2], in test [3], in [15], in test [8] and in [10] was “inactive” throughout. For the same molecule, the Potency result in test [11], in test [16], in test [17] and in [18] was “inactive” throughout. Moreover, the outcome in test [5], in test [6], in test [7], in test [14], in test [9] and in [12] was inactive.
With `O=C(CO)[C@@H](O)[C@H](O)[C@H](O)CO`, the Potency entry in [1], in test [2], in [3], in test [15], in test [8] and in [10] was “inactive” each time. In addition, the Potency result in [11], in [16] and in test [18] was “inactive” in each case. Also, the outcome in [5], in [6], in test [7], in test [14] and in [12] was inactive.
As for `NCCCC(N)(C(=O)O)C(F)F` (stereo unspecified), the Potency result in [1], in test [2], in test [3], in test [15], in test [8] and in test [10] was “inactive” each time. The Potency result in test [11] was “inactive”. For the same molecule, the molecule was classed as inactive in test [5], in [6], in test [7], in test [14], in test [9] and in test [12].
